Bioassay records from PubChem.
SENP8 block-1 = SENP8 (human) protease inhibition; hit rate 0.64% among 360,000; inhibition, % at 20 µM; Q96LD8; recombinant SENP8, Nedd8 substrate fluorescence; in the data active = inhibition mostly above about 40%, no sharp cut-off; inactive = mostly below about 27%
Target sequence (Q96LD8 whole entry, looked up): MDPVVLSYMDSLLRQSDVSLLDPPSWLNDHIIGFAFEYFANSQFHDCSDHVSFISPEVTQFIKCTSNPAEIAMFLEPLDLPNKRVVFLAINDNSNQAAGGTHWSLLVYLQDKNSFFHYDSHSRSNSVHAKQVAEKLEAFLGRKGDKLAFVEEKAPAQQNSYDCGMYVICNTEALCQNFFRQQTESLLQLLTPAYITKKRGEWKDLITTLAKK
SENP7 inh = inhibitors of human SENP7 protease; hit rate 1.5% among 330,000; recombinant SENP7, Z-RLRGG-aminoluciferin luminescence, 40 min; inhibition, % at 5 µM; Q9BQF6;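 active = inhibition above about 50% at the single test dose, limit read from the data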;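 also: plate controls were DMSO with enzyme for no effect and no enzyme buffer wells for full effect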
SENP6 inh = blocks the human protease SENP6 | Recombinant SENP6 catalytic domain, aminoluciferin luminescence | inhibition, % at 10 µM | hit rate 1.8% among 330,000 | AID 2599;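 active = inhibition above about 50% at the single tested dose, limit read from the data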;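 also: plate controls were DMSO wells with enzyme for no effect and DMSO wells lacking enzyme for full effect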
Target sequence (Q9GZR1 628-1112 limits assumed): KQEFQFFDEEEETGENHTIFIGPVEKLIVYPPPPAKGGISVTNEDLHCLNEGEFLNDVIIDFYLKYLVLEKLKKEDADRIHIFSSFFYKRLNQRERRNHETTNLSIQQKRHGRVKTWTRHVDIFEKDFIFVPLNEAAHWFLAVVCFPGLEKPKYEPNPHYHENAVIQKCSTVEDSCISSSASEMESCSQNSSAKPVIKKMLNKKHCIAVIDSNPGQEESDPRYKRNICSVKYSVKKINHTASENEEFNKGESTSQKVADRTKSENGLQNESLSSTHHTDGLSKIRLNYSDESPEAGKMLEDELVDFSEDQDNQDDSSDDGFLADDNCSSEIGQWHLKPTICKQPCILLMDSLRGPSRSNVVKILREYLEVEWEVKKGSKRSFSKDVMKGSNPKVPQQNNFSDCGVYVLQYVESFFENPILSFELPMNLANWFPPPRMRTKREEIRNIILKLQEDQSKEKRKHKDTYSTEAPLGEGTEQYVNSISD
SENP8 block-2 = SENP8 protease inhibition. Q96LD8. purified SENP8, Z-RLRGG-aminoluciferin cleavage, luminescence. inhibition, % at 10 µM. hit rate 1.2% among 330,000; in the data active = inhibition above about 50%
C8 TRAIL sens = caspase-8 TRAIL sensitization; NB7+C8 cells + TRAIL, ATPlite viability luminescence; inhibition (viability loss, TRAIL sensitization), % at 10 µM; hit rate 1% among 360,000; AID 624354;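 active = compounds causing at least 50% loss of cell viability in the single-dose screen, relative to plate controls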
PPC-1+TRAIL kill = PPC-1 cancer cell killing with TRAIL present | PPC-1 cells + TRAIL, ATPLite viability luminescence | hit rate 0.41% among 220,000 | AID 1443 | cell killing (% activity), % at 4 µM or 5 µM;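 active = cell killing above 50% in the first pass at 4 µM, then a duplicate retest at 5 µM averaging 50% or more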;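 also: plate controls were cells with TRAIL plus DMSO for no effect and medium-only wells lacking cells for full effect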
SENP8 conf = human SENP8 inhibition, confirmed; hit rate 40% among 6,200; shares compounds with SENP7 inh; Recombinant SENP8, Z-RLRGG-aminoluciferin luminescence, 60 min; inhibition, % at 12.5 µM;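 active = mean inhibition across replicates above about 50%, limit read from the data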
SENP6 confirm = confirmation of human SENP6 protease inhibitors | shares compounds with SENP7 inh | recombinant SENP6, Z-RLRGG-aminoluciferin luminescence | inhibition, % at 12.5 µM | hit rate 58% among 6,200 | AID 488915
SENP7 conf = confirmation of human SENP7 protease inhibitors. recombinant SENP7, Z-RLRGG-aminoluciferin luminescence, 40 min. shares compounds with SENP7 inh. inhibition, % at 12.5 µM. hit rate 69% among 6,200
Casp3 SENP sel = caspase-3 inhibition (SENP selectivity assay) | hit rate 60% among 6,200 | shares compounds with SENP7 inh | AID 488918 | purified caspase-3, Z-DEVD-aminoluciferin luminescence, 60 min | inhibition, % at 12.5 µM;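 active = mean inhibition above about 50%, limit read from the data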;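 also: plate controls were enzyme with DMSO for no effect and wells without caspase-3 for full effect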
SENP luc ctr = luminescence interference (SENP counter-screen); Pre-incubated SENP8/Z-RLRGG-aminoluciferin, luciferase luminescence interference; hit rate 39% among 6,200; shares compounds with SENP7 inh; inhibition, % at 12.5 µM;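 active = mean inhibition above about 50% when retested at one dose, limit read from the data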;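 also: plate controls were DMSO wells with completed reaction for no effect and substrate without enzyme for full effect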
* marks the source's active call; other numbers are inactive results; / = not tested or not shown. Compounds with a hit are over-represented: about 3% of the library has one in this group of screens.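 The calls were made as follows, unless noted: active = mean inhibition above about 50% in the one-dose retest (limit read from the data); inactive = the rest.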

SMILES | SENP8 block-1 | SENP7 inh | SENP6 inh | SENP8 block-2 | C8 TRAIL sens | PPC-1+TRAIL kill | SENP8 conf | SENP6 confirm | SENP7 conf | Casp3 SENP sel | SENP luc ctr
Cc1ccc(Nc2nc(Cl)c(C=O)s2)cc1Cl | -365 | 87* | 94* | 93* | -2 | 8 | 69* | 96* | 85* | 52* | 10
CN1CCN(c2ccc(NC(=O)c3ccc([N+](=O)[O-])o3)cc2Cl)CC1 | 33 | 0 | -20 | -23 | 43 | / | / | / | / | / | /
COc1cccc(NC(=O)Nc2ccc3c(c2)CCC3)c1 | 4 | 67* | 58* | 52* | 20 | / | 1 | 14 | 83* | / | 31
COc1ccc(C(=O)c2nccc3cc(OC)c(OC)cc23)cc1OC | 65* | 92* | 89* | 95* | -12 | / | 86* | 92* | 81* | 49 | 2
COC(=O)COc1ccc(S(=O)(=O)NCc2ccc3c(c2)OCO3)cc1C | 10 | 4 | 13 | -1 | -18 | / | / | / | / | / | /
COc1ccc(NC(=O)c2ccccc2NC(=O)c2cccs2)cc1 | 12 | -3 | -12 | -8 | 2 | / | / | / | / | / | /
O=C(Cc1coc2ccc3ccccc3c12)N1CCc2ccccc21 | -23 | 2 | 0 | 3 | -4 | -3 | / | / | / | / | /
O=S(=O)(Nc1ccc(O)c2ccccc12)c1cccs1 | 20 | 19 | 63* | 30 | 6 | / | 13 | 12 | -6 | -2 | -1
C/C(=N/OC(=O)c1ccc(F)cc1)c1ccc(C)cc1 | 20 | 71* | 60* | 55* | -3 | 15 | 12 | 8 | 18 | 17 | 5
CCc1ccc(C(=O)C(C)OC(=O)Cc2n[nH]c(=O)c3ccccc23)cc1 (stereo unspecified) | 11 | -5 | 17 | 1 | 11 | / | / | / | / | / | /
CCn1c(SCC(=O)Nc2ccc3c(c2)OCO3)nnc1C(C)C | 5 | 4 | -14 | 10 | 11 | / | / | / | / | / | /
COc1ccc(NC(=O)CN(C)C(=O)C(Sc2ccccc2)c2ccccc2)cc1 (stereo unspecified) | -1 | -6 | 4 | 5 | 1 | / | / | / | / | / | /
O=[N+]([O-])c1cccc(/C=N/Nc2ccccn2)c1 | 24 | 55* | 56* | 26 | 6 | 15 | -2 | -5 | 74* | 17 | -2
O=C(CSc1nnc(-c2ccccn2)o1)Nc1ccccc1Cl | 6 | 1 | 9 | 3 | 16 | / | / | / | / | / | /
CC(C)(C)c1ccc(C(=O)c2c[nH]c(C(=O)O)c2)cc1 | 5 | 75* | 85* | 78* | 12 | 5 | 34 | 76* | 95* | 21 | 84*
Cc1ccsc1/C=N/NC(=O)c1sccc1C | -6 | 93* | 88* | 84* | 18 | 15 | 14 | 92* | 101* | 94* | 23
NC(=O)c1nsc(C(=O)N(c2ccccc2)C(C(=O)NC2CCCCC2)c2ccc(O)cc2)c1N (stereo unspecified) | -323 | 6 | 8 | 4 | -9 | / | / | / | / | / | /
COc1cc(/C=N/O)ccc1OCc1ccccc1Cl | 8 | 50* | 67* | 41 | 19 | 20 | 43 | 55* | 79* | 33 | 59*
COc1ccc2oc(=O)c(-c3nnc(N)s3)cc2c1 | -415 | 16 | 5 | -1 | -2 | 6 | / | / | / | / | /
CCOc1ccc(-c2nnc(-c3cccs3)o2)cc1OCC | -301 | -12 | -33 | -7 | -8 | 11 | / | / | / | / | /
CCc1cccc(C)c1NC(=O)C1CCCN1C(=O)NCc1ccccc1 (stereo unspecified) | -2 | 0 | -20 | -5 | 6 | / | / | / | / | / | /
COc1ccc(C(=O)CSc2nc3nn(-c4ccccc4)c(=O)c-3c3n2CCCCC3)c(OC)c1 | 11 | / | / | / | 9 | / | / | / | / | / | /
COc1cc(NC(=O)c2cc3sccc3n2C)cc(OC)c1 | -10 | 66* | 64* | 50* | 4 | -4 | 6 | 60* | 84* | 40 | 65*
COc1ccc(-c2nnc(-c3cccs3)o2)cc1OC | -318 | 68* | 63* | 45 | 11 | 24 | 58* | 56* | 86* | 81* | 20
CCn1cnc2cc(NCc3ccc(OC)cc3)ccc21 | -300 | -4 | -9 | -7 | 6 | 0 | / | / | / | / | /
SMILES | SENP8 block-1 | SENP7 inh | SENP6 inh | SENP8 block-2 | C8 TRAIL sens | PPC-1+TRAIL kill | SENP8 conf | SENP6 confirm | SENP7 conf | Casp3 SENP sel | SENP luc ctr
O=C(COC(=O)c1cccc(O)c1)c1ccccc1 | 2 | 87* | 85* | 78* | 4 | / | 86* | 87* | 97* | 88* | 86*
O=C1OC=NC1=Cc1ccccc1 | -19 | / | / | / | -13 | / | / | / | / | / | /
CCOC(=O)C1CCN(c2ccc(-c3cccs3)nn2)CC1 | -23 | 95* | 96* | 91* | 40 | / | 94* | 94* | 100* | 96* | 90*
c1ccc(OCc2nc3ccccc3[nH]2)cc1 | 9 | 54* | 61* | 31 | 14 | 24 | 50 | 51* | 85* | 82* | 68*
CC(OC(=O)c1ccc([N+](=O)[O-])s1)C(=O)Nc1ncc(Cl)cc1Cl (stereo unspecified) | 19 | 25 | 60* | 62* | -3 | 3 | 14 | 23 | 5 | -6 | -5
CCCOc1ccc(F)cc1-c1cc(C(=O)NCc2cc(C(F)(F)F)cc(C(F)(F)F)c2)[nH]n1 | 11 | / | / | / | 0 | / | / | / | / | / | /
O=[N+]([O-])c1ccc(/C=N/Nc2ccccn2)cc1 | 30 | 15 | -12 | -18 | 1 | / | / | / | / | / | /
COc1cccc(/C=C2\CCC(C3CCCC3)C2=O)c1 (stereo unspecified) | 12 | 21 | 50* | 40 | 6 | / | 48 | 48 | 66* | 34 | 26
CCN(CC)S(=O)(=O)c1ccc2oc(Nc3ccccc3)nc2c1 | 15 | 31 | 55* | 32 | 8 | / | 28 | 24 | 71* | 25 | -2
COc1ccc2nc(NC(=O)c3ccccc3[N+](=O)[O-])sc2c1 | 15 | -1 | 12 | 1 | -10 | / | / | / | / | / | /
Fc1ccccc1-c1nc(-c2ccc(Br)o2)no1 | 12 | 89* | 84* | 85* | 26 | / | -12 | 83* | 97* | 68* | 23
Nc1ccccc1C#Cc1ccc([N+](=O)[O-])cc1 | 31 | 47 | 62* | 42 | 26 | / | 46 | 46 | 81* | 39 | 22
O=C(NC1CCCc2ccccc21)c1c(F)cccc1Cl (stereo unspecified) | 12 | 8 | -2 | -11 | 5 | / | / | / | / | / | /
Fc1ccc(Nc2ccc3ccccc3n2)c(F)c1 | -415 | 99* | 95* | 95* | 40 | 28 | 98* | 99* | 103* | 95* | 93*
